ChEMBL document CHEMBL1961873, “Compounds: GSK PKIS; Assays: Nanosyn kinase panel” (2012)

Target: T1, Serine/threonine-protein kinase Nek1 (Homo sapiens) (UniProt Q96PY6)
T1 sequence (whole entry): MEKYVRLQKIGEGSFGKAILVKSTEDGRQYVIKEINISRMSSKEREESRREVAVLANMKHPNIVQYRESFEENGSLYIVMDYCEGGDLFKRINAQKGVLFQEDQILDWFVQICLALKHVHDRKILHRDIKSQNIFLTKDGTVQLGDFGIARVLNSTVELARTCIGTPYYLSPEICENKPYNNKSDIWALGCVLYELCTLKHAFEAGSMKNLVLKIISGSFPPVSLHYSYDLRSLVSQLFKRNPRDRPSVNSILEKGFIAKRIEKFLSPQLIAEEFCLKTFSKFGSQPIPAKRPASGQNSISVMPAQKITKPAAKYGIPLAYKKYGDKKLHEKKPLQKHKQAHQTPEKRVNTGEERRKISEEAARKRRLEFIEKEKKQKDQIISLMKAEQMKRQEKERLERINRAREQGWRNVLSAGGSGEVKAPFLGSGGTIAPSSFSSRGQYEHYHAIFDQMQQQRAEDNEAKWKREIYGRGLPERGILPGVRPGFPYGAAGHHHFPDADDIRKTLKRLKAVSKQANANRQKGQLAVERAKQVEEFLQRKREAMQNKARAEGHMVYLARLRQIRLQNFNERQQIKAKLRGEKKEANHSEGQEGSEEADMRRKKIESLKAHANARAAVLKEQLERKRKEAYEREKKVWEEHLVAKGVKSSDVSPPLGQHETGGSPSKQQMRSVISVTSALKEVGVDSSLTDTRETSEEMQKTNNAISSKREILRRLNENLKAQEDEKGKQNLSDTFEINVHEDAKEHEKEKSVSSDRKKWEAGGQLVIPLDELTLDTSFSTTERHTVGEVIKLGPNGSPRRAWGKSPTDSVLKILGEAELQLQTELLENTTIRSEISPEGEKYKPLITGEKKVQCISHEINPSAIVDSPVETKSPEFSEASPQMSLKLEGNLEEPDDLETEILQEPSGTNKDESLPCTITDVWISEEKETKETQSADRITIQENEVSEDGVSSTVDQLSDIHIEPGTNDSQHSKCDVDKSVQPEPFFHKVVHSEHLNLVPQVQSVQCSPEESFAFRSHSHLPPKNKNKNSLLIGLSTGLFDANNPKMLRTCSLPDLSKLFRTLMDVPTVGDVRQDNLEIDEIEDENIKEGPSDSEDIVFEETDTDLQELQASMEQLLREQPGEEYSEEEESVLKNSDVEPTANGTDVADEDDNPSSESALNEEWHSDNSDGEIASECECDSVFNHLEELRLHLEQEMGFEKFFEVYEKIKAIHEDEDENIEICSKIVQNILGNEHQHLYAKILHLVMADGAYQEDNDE
Conditions: at 0.1 µM

SMILES | inhibition [%]
CCS(=O)(=O)c1ccc(OC)c(Nc2ncc(-c3cccc(OC)c3)o2)c1 | 0.44
CCn1c(-c2nonc2N)nc2c(C#CC(C)(C)O)nc(OCCNC)cc21 | 1.96
CN1CCN(C(=O)c2ccc(NC(=O)Nc3ccc(N(C)c4ccnc(Nc5ccc(CS(C)(=O)=O)cc5)n4)cc3)cc2)CC1 | 5.21
CC(C)c1ccc(Nc2nccc(-c3cnn4ncccc34)n2)cc1 | 3.1
N#Cc1cccc(Nc2nccc(-c3cnn4ncccc34)n2)c1 | 2.07
c1ccc(Cc2nc3ccc(Nc4ncnc5ccccc45)cc3[nH]2)cc1 | 0.8
Cc1ccc(C(=O)NC2CC2)cc1-c1ccc2[nH]ncc2c1 | -0.31
COC(=O)Nc1nc2cc(Oc3ccc(NC(=O)Nc4cccc(Br)c4)cc3)ccc2[nH]1 | 2.6
NC(=O)c1sc(-n2cnc3ccccc32)cc1OCc1ccccc1Br | 1.75
c1ccc(Nc2ncc(-c3ccccc3)o2)cc1 | 2.71
CCCN1CCCC(c2ccc(Nc3nc(Nc4cc(F)ccc4C(N)=O)c4cc[nH]c4n3)c(OC)c2)C1 (stereo unspecified) | 3.63
Nc1ccc(C#Cc2cncnc2Nc2ccc(OCc3cccc(F)c3)c(Cl)c2)cc1 | 3.38
CN(C)C(=O)O[C@H]1CN[C@H](C#Cc2cc3ncnc(Nc4ccc(OCc5cccc(F)c5)c(Cl)c4)c3s2)C1 | 1.2
O=C1Nc2ccc(-c3cccnc3)cc2C1=Cc1cc(Br)c(O)c(Br)c1 | 2.32
CS(=O)(=O)Nc1cccc(-c2ccc3c(NC(=O)C4CC4)n[nH]c3c2)c1 | 0.75
CCS(=O)(=O)c1ccc(OC)c(Nc2nccc(N(C)c3ccc4c(C)n[nH]c4c3)n2)c1 | 2.52
COc1cccc(-n2ncc3c(N/N=C/c4ccc(S(C)(=O)=O)cc4)ncnc32)c1 | 1.92

SMILES | inhibition [%]
Cc1ccc2c(-c3ccnc(Nc4cccc(C(F)(F)F)c4)n3)c(-c3ccccc3)nn2n1 | 3.11
Cc1ccc2c(-c3ccnc(Nc4ccc5c(c4)OCCO5)n3)c(-c3ccc(C(F)(F)F)cc3)nn2n1 | 0.53
NS(=O)(=O)c1ccc(-c2cc3ccncc3cc2OCc2ccccc2)cc1 | 2.31
COc1ccc2ncnc(Nc3ccc(OCc4ccccc4)cc3)c2c1 | 0.79
CCn1c(-c2nonc2N)nc2ccc(F)cc21 | 3.29
N#Cc1c(NC(=O)c2ccccc2F)sc2c1CCCC2 | 1.15
COc1cccc(-n2nc(C)c3c(N/N=C(\C)c4ccncc4)ncnc32)c1 | 1.7
OCc1ccc(-c2nc(-c3ccccn3)c(-c3ccc4c(c3)OCO4)[nH]2)cc1 | 2.17
CCOc1nccc2c1nc(-c1nonc1N)n2CC | 5.3
NS(=O)(=O)c1ccc(N/N=C2\C(=O)Nc3ccc(Cl)cc32)cc1 | 2.48
Cc1ccc(O)cc1Nc1ccnc2ccc(S(C)(=O)=O)cc12 | 2.87
COC(=O)c1ccc2c(c1)C(=Cc1cc(Br)c(O)c(Br)c1)C(=O)N2 | 2.53
[O-][S+]1CCN(Cc2ccc(-c3ccc4ncnc(Nc5ccc(OCc6ccccc6)c(Cl)c5)c4c3)o2)CC1 | 0.94
COc1cccc(-n2ncc3c(N/N=C/c4ccc(C)cc4)ncnc32)c1 | 5.55
O=S(=O)(CCOCc1ccc(-c2ccc3ncnc(Nc4ccc(OCc5cccc(F)c5)c(Cl)c4)c3c2)o1)c1ccccc1 | 1.11
COc1cc(/C=N/Nc2ncnc3c2cnn3C(C)C)ccc1O | 2.42

Target: T1, Serine/threonine-protein kinase Nek1 (Homo sapiens)
Conditions: at 1 µM

SMILES | inhibition [%]
CCS(=O)(=O)c1ccc(OC)c(Nc2ncc(-c3cccc(OC)c3)o2)c1 | 1.45
CCn1c(-c2nonc2N)nc2c(C#CC(C)(C)O)nc(OCCNC)cc21 | 2.74
CN1CCN(C(=O)c2ccc(NC(=O)Nc3ccc(N(C)c4ccnc(Nc5ccc(CS(C)(=O)=O)cc5)n4)cc3)cc2)CC1 | 29.1
CC(C)c1ccc(Nc2nccc(-c3cnn4ncccc34)n2)cc1 | 13.5
N#Cc1cccc(Nc2nccc(-c3cnn4ncccc34)n2)c1 | 10.9
c1ccc(Cc2nc3ccc(Nc4ncnc5ccccc45)cc3[nH]2)cc1 | 6.65
Cc1ccc(C(=O)NC2CC2)cc1-c1ccc2[nH]ncc2c1 | 1.87
COC(=O)Nc1nc2cc(Oc3ccc(NC(=O)Nc4cccc(Br)c4)cc3)ccc2[nH]1 | 2.19
NC(=O)c1sc(-n2cnc3ccccc32)cc1OCc1ccccc1Br | 2.24
c1ccc(Nc2ncc(-c3ccccc3)o2)cc1 | 2.57
CCCN1CCCC(c2ccc(Nc3nc(Nc4cc(F)ccc4C(N)=O)c4cc[nH]c4n3)c(OC)c2)C1 (stereo unspecified) | 21.6
Nc1ccc(C#Cc2cncnc2Nc2ccc(OCc3cccc(F)c3)c(Cl)c2)cc1 | 2.7
CN(C)C(=O)O[C@H]1CN[C@H](C#Cc2cc3ncnc(Nc4ccc(OCc5cccc(F)c5)c(Cl)c4)c3s2)C1 | 3.73
O=C1Nc2ccc(-c3cccnc3)cc2C1=Cc1cc(Br)c(O)c(Br)c1 | 0.46
CS(=O)(=O)Nc1cccc(-c2ccc3c(NC(=O)C4CC4)n[nH]c3c2)c1 | 1.07
CCS(=O)(=O)c1ccc(OC)c(Nc2nccc(N(C)c3ccc4c(C)n[nH]c4c3)n2)c1 | 2.74
COc1cccc(-n2ncc3c(N/N=C/c4ccc(S(C)(=O)=O)cc4)ncnc32)c1 | 5.16

SMILES | inhibition [%]
Cc1ccc2c(-c3ccnc(Nc4cccc(C(F)(F)F)c4)n3)c(-c3ccccc3)nn2n1 | 2.67
Cc1ccc2c(-c3ccnc(Nc4ccc5c(c4)OCCO5)n3)c(-c3ccc(C(F)(F)F)cc3)nn2n1 | 1.72
NS(=O)(=O)c1ccc(-c2cc3ccncc3cc2OCc2ccccc2)cc1 | 2.44
COc1ccc2ncnc(Nc3ccc(OCc4ccccc4)cc3)c2c1 | 4.16
CCn1c(-c2nonc2N)nc2ccc(F)cc21 | 4.51
N#Cc1c(NC(=O)c2ccccc2F)sc2c1CCCC2 | 2.83
COc1cccc(-n2nc(C)c3c(N/N=C(\C)c4ccncc4)ncnc32)c1 | -0.2
OCc1ccc(-c2nc(-c3ccccn3)c(-c3ccc4c(c3)OCO4)[nH]2)cc1 | 2.95
CCOc1nccc2c1nc(-c1nonc1N)n2CC | 8.93
NS(=O)(=O)c1ccc(N/N=C2\C(=O)Nc3ccc(Cl)cc32)cc1 | 3.33
Cc1ccc(O)cc1Nc1ccnc2ccc(S(C)(=O)=O)cc12 | 5.3
COC(=O)c1ccc2c(c1)C(=Cc1cc(Br)c(O)c(Br)c1)C(=O)N2 | 2.21
[O-][S+]1CCN(Cc2ccc(-c3ccc4ncnc(Nc5ccc(OCc6ccccc6)c(Cl)c5)c4c3)o2)CC1 | 0.52
COc1cccc(-n2ncc3c(N/N=C/c4ccc(C)cc4)ncnc32)c1 | 9.78
O=S(=O)(CCOCc1ccc(-c2ccc3ncnc(Nc4ccc(OCc5cccc(F)c5)c(Cl)c4)c3c2)o1)c1ccccc1 | 1.59
COc1cc(/C=N/Nc2ncnc3c2cnn3C(C)C)ccc1O | 10.4
